{"source": "PubChem BioAssay AID624416", "about": "(The Scripps Research Institute Molecular Screening Center, 2012)", "note": "About 1,500 (0.42%) of roughly 360,000 compounds were called active. Cut-off read from the data, not from the text of the source: active = inhibition above about 8.5%; inactive = the rest. This excerpt belongs to a sample that is enriched for actives.", "data": [{"tested_on": "HIV-1 gp120 / PG9 antibody interaction", "assay": "binders of HIV-1 gp120 antibody PG9, primary screen, biochemical, TR-FRET (AID 624416)", "conditions": "TR-FRET gp120-PG9 antibody binding; at 6.7 µM; stronger effect = higher value", "values": [{"molecule": "Nc1[nH]c(C(=O)c2ccccc2)c(-c2ccc(Cl)cc2Cl)c1C(=O)c1ccccc1", "inhibition": "0.83% (inactive)"}, {"molecule": "Nc1nc2c(ncn2[C@@H]2O[C@H](C(=O)N[C@H](Cc3ccccc3)C(=O)NCC3CCCCC3)[C@@H](O)[C@H]2O)c(=O)[nH]1", "inhibition": "-1.03% (inactive)"}, {"molecule": "OC(c1ccccc1)(c1ccccc1)C1CCN(CCCOc2ccc(-c3ccsc3)cc2)CC1", "inhibition": "1.88% (inactive)"}, {"molecule": "COc1ccc(Sc2ccc(NC(=O)c3cccc(Cl)c3)cc2C#N)cc1", "inhibition": "-1.17% (inactive)"}, {"molecule": "Cc1ccc(NC(=O)N2c3ccccc3SC2c2ccco2)c(C)c1", "note": "(configuration not stated)", "inhibition": "0.01% (inactive)"}, {"molecule": "NS(=O)(=O)c1ccc2nc(NC(=O)CS(=O)(=O)c3ccc(F)cc3)sc2c1", "inhibition": "-0.8% (inactive)"}, {"molecule": "COC(=O)[C@]12C[C@H](CC(=O)NCc3ccccc3)C(=O)N(CCC3=CCCCC3)C1=C[C@H](C(C)(C)C)O[C@@H]2C", "inhibition": "-0.45% (inactive)"}, {"molecule": "Clc1cccc2c1C1CC2CCN1Cc1ccccc1", "note": "(configuration not stated)", "inhibition": "-1.15% (inactive)"}, {"molecule": "COc1ccc(CC(=O)Nc2ccc(-c3nnc(-c4ccccc4)o3)cc2)cc1", "inhibition": "9.44% (active)"}, {"molecule": "O=C(CCC1CCCC1)N=C1SC2CS(=O)(=O)CC2N1Cc1ccccc1", "note": "(configuration not stated)", "inhibition": "0.63% (inactive)"}, {"molecule": "O=C(COC(=O)c1cc2c(s1)CCCC2)NCc1ccccc1Cl", "inhibition": "-0.89% (inactive)"}, {"molecule": "Cc1cc2c(cc1C)N1C(=O)c3cc4ccccc4cc3NC(=O)C1C(=O)N2", "note": "(configuration not stated)", "inhibition": "9.79% (active)"}, {"molecule": "CC1CCN(C(=O)c2ncn3c2C(=O)N[C@@H](C)C3)CC1", "inhibition": "-0.93% (inactive)"}, {"molecule": "CCn1nnc2cc(C(=O)Nc3ccc(C(=O)OC(C)C)cc3)ccc21", "inhibition": "20.3% (active)"}, {"molecule": "CCCCNC(=O)CSc1nccn1Cc1ccccc1", "inhibition": "2.29% (inactive)"}, {"molecule": "Cc1nn(C)cc1CNC(=O)Nc1ccc(Cl)cc1", "inhibition": "-1.07% (inactive)"}, {"molecule": "COC(=O)C1=C(C)N(Cc2cccc(C(F)(F)F)c2)C(=NCc2cccc(C(F)(F)F)c2)NC1c1ccccc1C(F)(F)F", "note": "(configuration not stated)", "inhibition": "-0.87% (inactive)"}, {"molecule": "COc1cccc(NS(=O)(=O)c2ccc3[nH]cc(C(=O)NCCCOC(C)C)c(=O)c3c2)c1", "inhibition": "10.3% (active)"}, {"molecule": "O=C(NCc1ccccc1)[C@H]1CCCN1C(=O)[C@H]1CCCN1C(=O)c1cc(F)cc(F)c1", "inhibition": "-2.57% (inactive)"}, {"molecule": "COC(=O)[C@]12C[C@H](CC(=O)NCCc3ccccc3OC)C(=O)N(Cc3ccccc3)C1=C[C@H](C(C)C)O[C@@H]2C1CC1", "inhibition": "-0.91% (inactive)"}, {"molecule": "C=CC[C@]12C[C@@]3(O[C@H](c4ccc(C(F)(F)F)cc4)N=C3C[C@H](c3ccc(OC)cc3)[C@H]1C)N(C1CCN(Cc3ccccc3)CC1)C2=O", "inhibition": "-1.53% (inactive)"}, {"molecule": "COc1cccc(-n2c(SCC(=O)c3c[nH]c4ccccc34)nc3ccccc3c2=O)c1", "inhibition": "35.5% (active)"}, {"molecule": "COC(=O)c1cc2c(c3c4cc(F)ccc4n(S(=O)(=O)c4ccccc4)c13)C(=O)N(Cc1ccccc1OC)C2", "inhibition": "0.8% (inactive)"}, {"molecule": "O=C(Nc1c(Br)cc2c(c1Br)Cc1cc([N+](=O)[O-])ccc1-2)C(Cl)Cl", "inhibition": "17.5% (active)"}, {"molecule": "Cc1ccc(N)cc1CN1CCN(c2ncc(Cc3ccccc3)cn2)CC1", "inhibition": "-3.21% (inactive)"}, {"molecule": "CCOc1ccc2nc(N3CCCN(C(=O)Nc4ccccc4C)CC3)c(C#N)cc2c1", "inhibition": "1.36% (inactive)"}, {"molecule": "COC(=O)c1c(-c2ccc(OC)cc2)c2c(c3c4cc(OC)ccc4n(S(=O)(=O)c4ccc(F)cc4)c13)C(=O)N(C)C2", "inhibition": "1.03% (inactive)"}, {"molecule": "COCCNC(=O)c1ccccc1-c1nc(-c2ccccc2Cl)no1", "inhibition": "-2.1% (inactive)"}, {"molecule": "C[C@H](CO)N1C[C@H](C)[C@@H](CN(C)C(=O)Nc2ccccc2F)OCc2cn(nn2)CCCC1=O", "inhibition": "0.59% (inactive)"}, {"molecule": "CCOc1ccc2cc(C#N)c(SCC(=O)OC)nc2c1", "inhibition": "33.3% (active)"}, {"molecule": "Cc1cccc(NC(=O)Cc2ccc(Br)cc2)n1", "inhibition": "1.95% (inactive)"}, {"molecule": "COc1ccc(S(=O)(=O)Nc2ccc3c(c2)C(=O)N([C@H](C)CO)C[C@H](C)[C@@H](CN(C)C)OCCCC[C@H](C)O3)cc1", "inhibition": "-0.42% (inactive)"}, {"molecule": "CN(C)C(=O)N1CCN(C(=O)[C@@H](Cc2ccccc2)NC(=O)[C@H]2O[C@@H](n3ccc(N)nc3=O)[C@H](O)[C@@H]2O)CC1", "inhibition": "-2.32% (inactive)"}, {"molecule": "O=C(Oc1ccccc1)Oc1ccc2c(c1)oc(=O)c1ccccc12", "inhibition": "28.2% (active)"}, {"molecule": "c1ccc(Cc2ccc(OCCn3ccnc3)cc2)cc1", "inhibition": "-0.66% (inactive)"}, {"molecule": "CC(C)c1ccc(S(=O)(=O)N2CCN(C(=O)CN3C(=O)NC(C)(c4ccccc4)C3=O)CC2)cc1", "note": "(configuration not stated)", "inhibition": "-0.6% (inactive)"}, {"molecule": "COc1ccc(-c2ccc3c(n2)CCCN3S(=O)(=O)c2ccc(C)cc2)cc1", "inhibition": "-0.15% (inactive)"}, {"molecule": "C=CCOc1cccc(C2C(C(=O)c3ccc(C)o3)=C(O)C(=O)N2CCN2CCOCC2)c1", "note": "(configuration not stated)", "inhibition": "2.96% (inactive)"}, {"molecule": "COC(=O)C1=C(C)NC(=S)NC1c1ccc(OC)cc1", "note": "(configuration not stated)", "inhibition": "-0.48% (inactive)"}, {"molecule": "O=C(NCCOc1ccccc1)c1ccccc1F", "inhibition": "-0.63% (inactive)"}, {"molecule": "CC(C)(C)n1nc(C2CC2)c(Br)c1NC(=O)c1ccccc1F", "inhibition": "0.97% (inactive)"}, {"molecule": "CCCCCCCCN1C(=O)[C@@H](CC(=O)NCc2ccccc2)C[C@@]2(C(=O)OC)C1=C[C@H](C(C)(C)C)O[C@@H]2C", "inhibition": "-0.73% (inactive)"}, {"molecule": "COc1ccc(NC(=O)CSc2nnc(Cc3ccccc3)c(=O)n2N)cc1", "inhibition": "-0.48% (inactive)"}, {"molecule": "CCOc1ccc(C2/C(=C(/O)c3ccc4c(c3)CC(C)O4)C(=O)C(=O)N2CCCn2ccnc2)cc1", "note": "(configuration not stated)", "inhibition": "1.05% (inactive)"}, {"molecule": "CC(C)N(c1ccccc1)c1ncnc(NCCC(=O)O)c1[N+](=O)[O-]", "inhibition": "-1.67% (inactive)"}, {"molecule": "Cc1ccc(C)c(CN2CCC(CNC(=O)C3CCCN(c4ncnc5c4nc4n5CCCCC4)C3)CC2)c1", "note": "(configuration not stated)", "inhibition": "-0.22% (inactive)"}, {"molecule": "COC(=O)[C@]1(Cc2ccccc2)NC=C(C(=O)c2ccccc2)[C@@H]1c1cccc(OC)c1", "inhibition": "-1.25% (inactive)"}, {"molecule": "O=C(O)Cn1cnc2c(NCc3ccccc3)ncnc21", "inhibition": "1.02% (inactive)"}, {"molecule": "O=C(Nc1cccc(S(=O)(=O)Nc2ccc(Cl)cc2)c1)c1ccc2c(c1)OCCO2", "inhibition": "9.35% (active)"}, {"molecule": "CCOc1cccc(NC(=O)Cn2nc(-c3ccc4c(c3)OCCO4)ccc2=O)c1", "inhibition": "9.11% (active)"}, {"molecule": "CC(C)[C@H]1COCCS(=O)(=O)N1Cc1ccccc1-c1cccc2c1sc1ccccc12", "inhibition": "-1.17% (inactive)"}, {"molecule": "COC(=O)C1=C(C)N(Cc2ccc(C(F)(F)F)cc2)C(=NCc2ccccc2)NC1c1ccccc1C(F)(F)F", "note": "(configuration not stated)", "inhibition": "-0.97% (inactive)"}]}]}
